Screens as filed in PubChem BioAssay.
IL-1B inflam inh = qHTS for Inhibitors of Inflammasome Signaling: IL-1-beta AlphaLISA Primary Screen | THP-1 LPS/ATP IL-1B secretion, AlphaLISA, 16 h; hits give low values | activity change, % at 57.5 µM | 4.7% of 360,000 active; in the data active means activity change below about -50%; inconclusive means mostly about -30% to -49%
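THP-1 cells pretreated 1 hr with compounds (up to 57.5 uM final), then stimulated with LPS (250 ng/mL final) plus ATP (1.25 mM final); secreted IL-1B measured by AlphaLISA after 16 hr, decreased signal indicating inhibition.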
HT1080 IDH1KD tx = qHTS for induction of synthetic lethality in tumor cells producing 2HG: qHTS for the HT-1080-IDH1KD cell line; HT-1080 IDH1 knockdown viability, ATP luminescence, 48 h; Potency, µM (titrated, usually from 46.1 µM), usual class: cytotoxic; 2% of 360,000 active
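Cytotoxicity counter-line: IDH1KD HT-1080, 48 h, CellTiter-Glo. Curves classed by r2, magnitude and activity.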
DT40 TDP1 CPT = qHTS for Inhibitors of human tyrosyl-DNA phosphodiesterase 1 (TDP1): qHTS in cells in presence of CPT; Potency, µM (doses to about 46.2 µM), most hits filed as inhibitors; chicken DT40 Tdp1-/-;hTDP1 cells + 20 nM CPT, ATP luminescence, 48 h; 12% of 420,000 active; further: nearly all actives have a fitted effect of over 55% in size
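Chicken DT40 Tdp1-/- cells complemented with human TDP1, 400 cells/well, exposed to compounds plus 20 nM camptothecin for at least 48 h at 37 C; viability read as ATP content by CellTiter-Glo luminescence.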
HT1080-NT tox = qHTS for induction of synthetic lethality in tumor cells producing 2HG: qHTS for the HT-1080-NT fibrosarcoma cell line; AID 686970, 2013; 1.6% of 360,000 active; Potency, µM (highest dose often 46.1 µM), usual class: cytotoxic; HT-1080-NT fibrosarcoma viability, CellTiter-Glo ATP luminescence, 48 h;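 further: NT is the 2HG producing partner of a matched IDH1 knockdown line; nearly all actives have a fitted effect of over 55% in size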
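A 48-hour cytotoxicity screen used HT-1080-NT cells plated 2 hours before compound delivery. ATP-based CellTiter-Glo luminescence measured viability, normalized to DMSO and no-cell controls.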
DT40 TDP1 no CPT = qHTS for Inhibitors of human tyrosyl-DNA phosphodiesterase 1 (TDP1): qHTS in cells in absence of CPT; 15% of 420,000 active; Potency, µM (series often up to 46.2 µM), hits mostly inhibitors; AID 686978, 2013; DT40 Tdp1-/- hTDP1 cells, no CPT, ATP luminescence, 48 h; further: nearly all actives have a fitted effect of over 55% in size
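Camptothecin absent (DMSO only). Human TDP1-complemented DT40 knockout cells, 400 cells/well, 37 °C for minimum 48 hr; ATP measured via CellTiter-Glo, 30 min dark incubation, luminescence.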
ELG1 repair inh = qHTS screen for small molecules that inhibit ELG1-dependent DNA repair in human embryonic kidney (HEK293T) cells expressing luciferase-tagged ELG1; HEK293T ELG1-luciferase reporter, luminescence, 16 h; DNA damage induced by 5-fluorouridine; Potency, µM (series often up to 46.1 µM), most hits filed as inhibitors; 2.3% of 330,000 active; AID 504467, 2011; further: nearly all actives have a fitted effect of over 55% in size
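Cells (2,000 per well) received 5-fluorouridine plus test compound or DMSO and were incubated 16 hr at 37 °C, 5% CO2. Luciferase activity was read by luminescence 30 min after ONE-Glo addition; signal suppression marked inhibition of damage-induced ELG1 function.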
A number is an active result; [ ] = another dose, or the depositor's remark. The list is not random: actives were taken first. Their share in the collection is about 19%. Unless noted, the call rests on the fitted dose curve; in most records, active means well fitted curve in the direction sought with a large enough effect; inconclusive means small, poorly fitted or top-dose-only effect, or another doubt; inactive means no such curve, though single readings can be large; an effect the other way counts as inactive or inconclusive.

N#C/C(=C\c1ccc(O)c(Br)c1)C(=O)NCc1ccccc1 was read as IL-1B inflam inh inactive, HT1080 IDH1KD tx inactive, DT40 TDP1 CPT inactive, HT1080-NT tox inactive, DT40 TDP1 no CPT inactive and ELG1 repair inh inactive.
Screening COCCNc1nc(-c2cc3ccccc3o2)cs1 returned IL-1B inflam inh -53.1, HT1080 IDH1KD tx inactive, DT40 TDP1 CPT inactive, HT1080-NT tox inactive, DT40 TDP1 no CPT inactive and ELG1 repair inh inconclusive.
CCOc1ccc(NC(=O)CN2CCN(C3c4ccccc4-c4ccccc43)CC2)cc1 was read as IL-1B inflam inh inactive, HT1080 IDH1KD tx inactive, DT40 TDP1 CPT inconclusive, HT1080-NT tox inactive, DT40 TDP1 no CPT inconclusive and ELG1 repair inh 13µM.
`NC(=O)c1ccsc1NC(=O)CN1CCN(S(=O)(=O)c2ccccc2C(F)(F)F)CC1` gave IL-1B inflam inh inactive, HT1080 IDH1KD tx inactive, DT40 TDP1 CPT inconclusive, HT1080-NT tox inactive and DT40 TDP1 no CPT inconclusive.
Screening Cn1cnc(S(=O)(=O)N2CCCC(C(=O)NCc3ccc(F)cc3)C2)c1 (configuration not stated) returned DT40 TDP1 CPT inactive and DT40 TDP1 no CPT inactive.
`COc1ccc(/C=C2/SC(=S)N(CCCC(=O)Nc3ccc(O)cc3)C2=O)cc1OC` gave IL-1B inflam inh inactive, HT1080 IDH1KD tx inactive, DT40 TDP1 CPT inconclusive, HT1080-NT tox inactive, DT40 TDP1 no CPT 15µM and ELG1 repair inh inconclusive.
`C/C=C1\COC(C(=O)NCCCN2CCCC2=O)(C(F)(F)F)C=C1C=C(C)C` (configuration not stated) gave IL-1B inflam inh inactive, HT1080 IDH1KD tx inactive, DT40 TDP1 CPT 20.6µM, HT1080-NT tox inactive and DT40 TDP1 no CPT 18.4µM.
O=[N+]([O-])c1cc(/C=N/NC(=S)Nc2ccccc2Cl)ccc1Cl was read as IL-1B inflam inh -86, HT1080 IDH1KD tx inconclusive, DT40 TDP1 CPT inconclusive, HT1080-NT tox inconclusive, DT40 TDP1 no CPT 12µM and ELG1 repair inh inactive.
COc1cc(N(C)C)ccc1[C@]1(O)C(=O)N(C)c2ccc(Br)cc21 was read as IL-1B inflam inh inactive, HT1080 IDH1KD tx inactive, DT40 TDP1 CPT inactive, HT1080-NT tox inactive and DT40 TDP1 no CPT inconclusive.
Cc1nn(-c2ccc(Cl)cc2)c(Cl)c1/C=N/NC(=O)c1ccc(NS(=O)(=O)c2cccs2)cc1 was read as IL-1B inflam inh inconclusive, HT1080 IDH1KD tx inconclusive, DT40 TDP1 CPT 18.4µM, HT1080-NT tox inconclusive and DT40 TDP1 no CPT 18.4µM.
COc1cccc(NC(=O)c2ccc3nc(C)c(N(C)Cc4ccc(NC(C)=O)cc4)n3c2)c1 was read as IL-1B inflam inh inactive, HT1080 IDH1KD tx inactive, DT40 TDP1 CPT inconclusive, HT1080-NT tox inactive and DT40 TDP1 no CPT inactive.
COc1ccc(OC)c(NC(=O)CSc2ccc3ccccc3c2)c1 was read as IL-1B inflam inh inactive, HT1080 IDH1KD tx inactive, DT40 TDP1 CPT inconclusive, HT1080-NT tox inactive, DT40 TDP1 no CPT inconclusive and ELG1 repair inh inactive.
CC1=[N+](C)c2c(ccc3cccnc23)C1(C)C was read as IL-1B inflam inh -112, HT1080 IDH1KD tx inconclusive, DT40 TDP1 CPT 0.33µM, HT1080-NT tox inconclusive, DT40 TDP1 no CPT 1.8µM and ELG1 repair inh inconclusive.
`CCc1ccc(NC(=O)CSc2nccn(-c3ccc4c(c3)OCCO4)c2=O)cc1` gave IL-1B inflam inh inactive, HT1080 IDH1KD tx inactive, DT40 TDP1 CPT 18µM, HT1080-NT tox inactive, DT40 TDP1 no CPT inconclusive and ELG1 repair inh inactive.
Screening Cc1ccc(-n2nc(C)c(NC(=O)CCl)c2C)cc1C returned IL-1B inflam inh -104, HT1080 IDH1KD tx inconclusive, DT40 TDP1 CPT 8.2µM, HT1080-NT tox inconclusive, DT40 TDP1 no CPT 8.2µM and ELG1 repair inh inconclusive.
Screening CC1(C)CC(NCCN2CCN(C3=CC(=C(C#N)C#N)CC(C)(C)C3)CC2)=CC(=C(C#N)C#N)C1 returned IL-1B inflam inh inactive, HT1080 IDH1KD tx inactive, DT40 TDP1 CPT 18.4µM, HT1080-NT tox inactive, DT40 TDP1 no CPT 13µM and ELG1 repair inh inconclusive.
`O=C(Nc1ccc(Cl)c([N+](=O)[O-])c1)ONC1=NCCCCC1` gave IL-1B inflam inh -53, HT1080 IDH1KD tx inactive, DT40 TDP1 CPT inconclusive, HT1080-NT tox inactive, DT40 TDP1 no CPT 13µM and ELG1 repair inh inactive.
COc1ccc(C(=O)NCc2ccc(-c3nc4ccccc4s3)cc2)cc1 was read as IL-1B inflam inh inactive, HT1080 IDH1KD tx inactive, DT40 TDP1 CPT inactive, HT1080-NT tox inactive, DT40 TDP1 no CPT inactive and ELG1 repair inh inconclusive.
Screening O=C(COc1ccccc1F)Nc1nnc(SCc2cc(=O)n3ccccc3n2)s1 returned DT40 TDP1 CPT inactive and DT40 TDP1 no CPT inactive.
For CN(CC(=O)Nc1ccccc1Cl)CC(=O)c1c(N)n(Cc2ccccc2)c(=O)n(C)c1=O the results were IL-1B inflam inh inactive, HT1080 IDH1KD tx inactive, DT40 TDP1 CPT inactive, HT1080-NT tox inactive, DT40 TDP1 no CPT inactive and ELG1 repair inh inactive.
`O=C(Nc1ccc(Cc2ccncc2)cc1)c1cc(F)c(F)cc1Cl` gave IL-1B inflam inh inactive, HT1080 IDH1KD tx inactive, DT40 TDP1 CPT inactive, HT1080-NT tox inactive, DT40 TDP1 no CPT inactive and ELG1 repair inh inactive.
O=C1NC(=S)NC(=O)C1Nc1ccc(Cl)cc1 was read as IL-1B inflam inh inactive, HT1080 IDH1KD tx inactive, DT40 TDP1 CPT inconclusive, HT1080-NT tox inactive and DT40 TDP1 no CPT 7.3µM.
`CC(C)Sc1ncc(Cl)c(C(=O)Nc2ccc(S(=O)(=O)N3CCCCC3)cc2)n1` gave DT40 TDP1 CPT 18µM and DT40 TDP1 no CPT 18µM.
`CC(C)CC1NC(=O)N(CC(=O)N(C)C2CCCCC2)C1=O` (configuration not stated) gave IL-1B inflam inh inactive, HT1080 IDH1KD tx inactive, DT40 TDP1 CPT inactive, HT1080-NT tox inactive[9.24 µM], DT40 TDP1 no CPT inactive and ELG1 repair inh inconclusive.
CC1(C)CC(=O)C(=Cc2cn(CCC#N)nc2-c2ccc(Cl)cc2)C(=O)C1 was read as IL-1B inflam inh inactive, HT1080 IDH1KD tx inactive, DT40 TDP1 CPT inconclusive, HT1080-NT tox inactive, DT40 TDP1 no CPT inactive and ELG1 repair inh inactive.
Screening CCCn1c2ccc(C)cc2c2n[nH]c(=S)nc21 returned IL-1B inflam inh inactive, HT1080 IDH1KD tx inactive, DT40 TDP1 CPT inconclusive, HT1080-NT tox inactive, DT40 TDP1 no CPT 14.6µM and ELG1 repair inh inactive.
For CC(C)(C)c1cc(C(=O)NN)n(Cc2ccc(F)cc2)n1 the results were IL-1B inflam inh inactive, HT1080 IDH1KD tx inactive, DT40 TDP1 CPT inactive, HT1080-NT tox inactive, DT40 TDP1 no CPT inactive and ELG1 repair inh inactive.
For COc1ccc(OC)c(CNC(=O)CCc2c(C)nc3c(c2C)c(=O)n(C)c(=O)n3C)c1 the results were DT40 TDP1 CPT inactive and DT40 TDP1 no CPT inconclusive.
For COc1cccc(-c2ccnc(-n3ncc(C(=O)N(C)CCc4ccccn4)c3C)n2)c1 the results were DT40 TDP1 CPT inactive and DT40 TDP1 no CPT inactive.
